This passage reports inhibition results from PubChem BioAssay AID765 (NMMLSC, 2007).

Usually inhibition stands for the drop in the measured response relative to a control, in per cent.

The source made the active and inactive calls. Rule as the data show it: active = inhibition above about 31%; inactive = the rest.

The target in the assay is N-formyl peptide receptor 2 (Homo sapiens) (UniProt P25090). Put plainly: human FPR2 ligand displacement single-point screen – cell-based, flow cytometry, single concentration (AID 765). To be noted: FPRL1-expressing cells, fluorescent ligand binding inhibition, active compounds read high; at 5.1 µM unless noted.
N-formyl peptide receptor 2 (Homo sapiens), sequence (P25090 whole entry, looked up): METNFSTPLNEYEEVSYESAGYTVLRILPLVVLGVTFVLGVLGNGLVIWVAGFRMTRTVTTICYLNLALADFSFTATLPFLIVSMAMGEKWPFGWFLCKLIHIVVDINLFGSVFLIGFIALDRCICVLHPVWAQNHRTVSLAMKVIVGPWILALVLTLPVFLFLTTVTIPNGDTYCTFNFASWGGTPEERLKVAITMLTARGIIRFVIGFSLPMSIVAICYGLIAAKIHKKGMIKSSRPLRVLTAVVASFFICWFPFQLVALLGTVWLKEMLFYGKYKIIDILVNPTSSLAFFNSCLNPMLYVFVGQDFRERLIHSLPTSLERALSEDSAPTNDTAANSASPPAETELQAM
As for `FC(F)(F)c1cc(-c2ccccc2)nc(N2CCN(c3ccccc3)CC2)n1`, the inhibition is -10.6% [at 5.8 µM] (inactive). Turning to `COc1ccc(-c2cn3cccnc3n2)cc1NC(=O)C1CCCC1`, the inhibition was 34.6% [at 6.6 µM] (active). As to `CCOC(=O)N1CCN(c2nc(-c3ccc(C)cc3)cc(C(F)F)n2)CC1`, the inhibition is 1% [at 5.9 µM] (inactive). For the compound `COc1ccc(-c2cn3cccnc3n2)cc1NC(=O)C(C)C`, the inhibition was 25.1% [at 7.2 µM] (inactive). With `Fc1ccc(-c2cc(C(F)(F)F)nc(N3CCN(C(c4ccccc4)c4ccccc4)CC3)n2)cc1`, the inhibition is -9.4% [at 4.5 µM] (inactive). On to `COc1ccc(-c2cn3cccnc3n2)cc1NC(=O)c1ccc(C(F)(F)F)cc1`, for which the inhibition was -3.6% [at 5.4 µM] (inactive). Turning to `COc1ccc(-c2cn3cccnc3n2)cc1NC(=O)c1ccccc1F`, the inhibition was 0.8% [at 6.1 µM] (inactive). On to `COc1cccc(C(=O)Nc2cc(-c3cn4cccnc4n3)ccc2OC)c1`, for which the inhibition is 12.2% [at 5.9 µM] (inactive). Consider `Cc1ccccc1N1CCN(c2nc(-c3ccccc3)c3cc(Br)ccc3n2)CC1`, for which the inhibition is 0.2% [at 4.8 µM] (inactive). Turning to `CC(C)(C)OC(=O)N1CCN(c2nc(-c3ccccc3)c3cc([N+](=O)[O-])ccc3n2)CC1`, the inhibition is 14.7% (inactive). For `COc1ccc(-c2cn3cccnc3n2)cc1NC(=O)c1cc(C)cc(C)c1`, the inhibition is 4.9% [at 6 µM] (inactive).
